About 410 targets per protein were measured; listed, in parts, are those with the strongest signals and a random draw of the rest.
What was measured:
Test in all cases: glycan array binding signal (z-score within array); higher = stronger binding
Conditions in all cases: glycan notation: IUPAC condensed, linker removed
[1] = molecular target: Fuc(a1-2)Gal(b1-3)GlcNAc(b1-2)Man(a1-3)[Fuc(a1-2)Gal(b1-3)GlcNAc(b1-2)Man(a1-6)]Man(b1-4)GlcNAc(b1-4)GlcNAc
Outline: (§1)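 The binding signal is a Z-score computed within each array and averaged over linkers. Arrays of the same protein sequence at different concentrations or buffers were also averaged together. Data originate from 3228 arrays in the Consortium for Functional Glycomics database, kept only where the protein sequence was available.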

[2] = molecular target: Fuc(a1-2)Gal(b1-3)[Fuc(a1-4)]GlcNAc(b1-2)Man(a1-3)[Fuc(a1-2)Gal(b1-3)[Fuc(a1-4)]GlcNAc(b1-2)Man(a1-6)]Man(b1-4)GlcNAc(b1-4)[Fuc(a1-6)]GlcNAc(b1-4)[Fuc(a1-6)]GlcNAc
Outline: as §1

[3] = molecular target: Fuc(a1-2)Gal(b1-4)GlcNAc(b1-3)Gal(b1-4)GlcNAc(b1-2)Man(a1-3)[Fuc(a1-2)Gal(b1-4)GlcNAc(b1-3)Gal(b1-4)GlcNAc(b1-2)Man(a1-6)]Man(b1-4)GlcNAc(b1-4)GlcNAc
Outline: as §1

[4] = molecular target: Fuc(a1-2)[Gal(a1-3)]Gal(b1-4)GlcNAc(b1-2)Man(a1-3)[Fuc(a1-2)[Gal(a1-3)]Gal(b1-4)GlcNAc(b1-2)Man(a1-6)]Man(b1-4)GlcNAc(b1-4)GlcNAc
Outline: as §1

[5] = molecular target: Fuc(a1-2)[GalNAc(a1-3)]Gal(b1-4)GlcNAc(b1-3)Gal(b1-4)GlcNAc(b1-3)Gal(b1-4)GlcNAc
Outline: as §1

[6] = molecular target: Fuc(a1-2)[GalNAc(a1-3)]Gal(b1-4)[Fuc(a1-3)]GlcNAc
Outline: as §1

[7] = molecular target: Fuc(a1-3)[Gal(b1-4)]GlcNAc(b1-2)Man
Outline: as §1

[8] = molecular target: Fuc(a1-3)[Gal(b1-4)]GlcNAc(b1-2)Man(a1-3)[Fuc(a1-3)[Gal(b1-4)]GlcNAc(b1-2)Man(a1-6)]Man(b1-4)GlcNAc(b1-4)GlcNAc
Outline: as §1

[9] = molecular target: Gal(a1-3)[Gal(a1-4)]Gal(b1-4)GlcNAc
Outline: as §1

[10] = molecular target: Gal(b1-3)GalNAc(b1-4)Gal(b1-4)Glc
Outline: as §1

[11] = molecular target: Gal(b1-3)[Fuc(a1-4)]GlcNAc(b1-3)Gal(b1-4)[Fuc(a1-3)]GlcNAc
Outline: as §1

[12] = molecular target: Gal(b1-3)[Neu5Ac(b2-6)]GalNAc
Outline: as §1

Gal(b1-4)GlcNAc = molecular target: Gal(b1-4)GlcNAc
Outline: as §1

[13] = molecular target: Gal(b1-4)GlcNAc(a1-6)Gal(b1-4)GlcNAc
Outline: as §1

[14] = molecular target: Gal(b1-4)GlcNAc(b1-2)Man(a1-3)[Man(a1-6)]Man(b1-4)GlcNAc(b1-4)GlcNAc
Outline: as §1

[15] = molecular target: Gal(b1-4)GlcNAc(b1-2)[Gal(b1-4)GlcNAc(b1-6)]Man(a1-6)[Gal(b1-4)GlcNAc(b1-2)Man(a1-3)]Man(b1-4)GlcNAc(b1-4)[Fuc(a1-6)]GlcNAc
Outline: as §1

[16] = molecular target: Gal(b1-4)GlcNAc(b1-3)Gal(b1-4)GlcNAc(b1-2)[Gal(b1-4)GlcNAc(b1-3)Gal(b1-4)GlcNAc(b1-6)]Man(a1-6)[Gal(b1-4)GlcNAc(b1-3)Gal(b1-4)GlcNAc(b1-2)Man(a1-3)]Man(b1-4)GlcNAc(b1-4)GlcNAc
Outline: as §1

[17] = molecular target: Gal(b1-4)GlcNAc(b1-3)Gal(b1-4)GlcNAc(b1-2)[Gal(b1-4)GlcNAc(b1-3)Gal(b1-4)GlcNAc(b1-6)]Man(a1-6)[Gal(b1-4)GlcNAc(b1-3)Gal(b1-4)GlcNAc(b1-2)Man(a1-3)]Man(b1-4)GlcNAc(b1-4)[Fuc(a1-6)]GlcNAc
Outline: as §1

[18] = molecular target: Gal(b1-4)GlcNAc(b1-3)Gal(b1-4)GlcNAc(b1-3)Gal(b1-4)GlcNAc(b1-2)Man(a1-3)[Gal(b1-4)GlcNAc(b1-3)Gal(b1-4)GlcNAc(b1-3)Gal(b1-4)GlcNAc(b1-2)Man(a1-6)]Man(b1-4)GlcNAc(b1-4)[Fuc(a1-6)]GlcNAc
Outline: as §1

[19] = molecular target: Gal(b1-4)GlcNAc(b1-3)Gal(b1-4)GlcNAc(b1-6)[Gal(b1-3)]GalNAc
Outline: as §1

Gal(b1-6)Gal = molecular target: Gal(b1-6)Gal
Outline: as §1

[20] = molecular target: GalNAc(b1-4)GlcNAc(b1-2)Man
Outline: as §1

GalNAc3S(b1-4)GlcNAc = molecular target: GalNAc3S(b1-4)GlcNAc
Outline: as §1

Glc(b1-6)Glc = molecular target: Glc(b1-6)Glc
Outline: as §1

B1: BT4246 (Bacteroides thetaiotaomicron), Q89ZX5 (protein)
chain: MGSSHHHHHHENLYFQGHMASDYLDVVPPEQPNIDDAMSSPTRALGFLYSCYGGVSTDLPSAYLGEINSTTDEYVLPYSWNTDGYWGAYAFNTASSTNQDWLWGTTYQYIGQCYLFLQKLENAGSDIASDAEKEQWRAECQFLVAYYHFATLRRYGPIPITDSYIPMDTPTSEYNGRFHFDYCVDWIANQLDEAAKVLPANRTVTNEWGRATSTIAKAVKARLLLYAASPLWNGSFPYPNWQNENFETPGYGKALVSNTYDKSKWERALAACQEALTLATTSGDRELYDDDEYYSRQSLNLPFVPGVADVEDNKEFLKNVMKMRYAVSTRESEGNKEIIWGLSNQFDFYSRYPLRILKKSDGTWHAGYSGVSPTLYTFEHFYTANGKLPEKDLDFTPSSEWFESAGISSREDIIKLNVGREPRFYAWMAFDGGDYGTKFAAGSPLKLEMRNSEMHGYNPSLFNRDHSVTGFLTQKFVDPVTEFYTAGGSTSGTSAPTILFRLAELYLNVAECHAALGNTQEAIDALNPVRERAGIPKLTLADITNNMTIKDWVHNERFVELWNEGHRFFDVRRWAEGAKYFGANKREGLNAEVQSPTFEEFNKRTTVDAPYVWENRMYLNPVFYNEVYKNPQMVQAPGY
[1]
  glycan array binding signal (z-score): 3.2
[2]
  glycan array binding signal (z-score): -0.111
[3]
  glycan array binding signal (z-score): 0.084
[4]
  glycan array binding signal (z-score): 2.43
[5]
  glycan array binding signal (z-score): 0.74
[6]
  glycan array binding signal (z-score): -2.1
[7]
  glycan array binding signal (z-score): 0.571
[8]
  glycan array binding signal (z-score): -0.536
[9]
  glycan array binding signal (z-score): 0.656
[10]
  glycan array binding signal (z-score): 2.02
[11]
  glycan array binding signal (z-score): -0.234
[12]
  glycan array binding signal (z-score): -0.388
Gal(b1-4)GlcNAc
  glycan array binding signal (z-score): -1.31
[13]
  glycan array binding signal (z-score): -0.67
[14]
  glycan array binding signal (z-score): 2.35
[15]
  glycan array binding signal (z-score): -0.607
[16]
  glycan array binding signal (z-score): 2.71
[17]
  glycan array binding signal (z-score): 0.32
[18]
  glycan array binding signal (z-score): 0.125
[19]
  glycan array binding signal (z-score): -0.514
Gal(b1-6)Gal
  glycan array binding signal (z-score): 0.501
[20]
  glycan array binding signal (z-score): -0.775
GalNAc3S(b1-4)GlcNAc
  glycan array binding signal (z-score): 1.88
Glc(b1-6)Glc
  glycan array binding signal (z-score): -2.27

Source: the supplement of paper PMC8728848
